Laboratory results reported in the supplement of paper PMC11732987, “Enantioselective OTUD7B fragment discovery through chemoproteomics screening and high-throughput optimisation” (Communications Chemistry, 2025).

Tests used:
Assay in all cases: log2 ratio of Biotin-Ahx-Ub-VS probe labelling (fragment/DMSO); higher = less target engagement (more negative = stronger competition), active = hit call of the paper (q ≤ 0.05, log2 ratio ≤ -1)
Conditions in all cases: compound concentration: 200 uM; treatment time: 3 h
USP42 = biological target: T1, USP42 (UniProt Q9H9J4)
T1 sequence (whole entry): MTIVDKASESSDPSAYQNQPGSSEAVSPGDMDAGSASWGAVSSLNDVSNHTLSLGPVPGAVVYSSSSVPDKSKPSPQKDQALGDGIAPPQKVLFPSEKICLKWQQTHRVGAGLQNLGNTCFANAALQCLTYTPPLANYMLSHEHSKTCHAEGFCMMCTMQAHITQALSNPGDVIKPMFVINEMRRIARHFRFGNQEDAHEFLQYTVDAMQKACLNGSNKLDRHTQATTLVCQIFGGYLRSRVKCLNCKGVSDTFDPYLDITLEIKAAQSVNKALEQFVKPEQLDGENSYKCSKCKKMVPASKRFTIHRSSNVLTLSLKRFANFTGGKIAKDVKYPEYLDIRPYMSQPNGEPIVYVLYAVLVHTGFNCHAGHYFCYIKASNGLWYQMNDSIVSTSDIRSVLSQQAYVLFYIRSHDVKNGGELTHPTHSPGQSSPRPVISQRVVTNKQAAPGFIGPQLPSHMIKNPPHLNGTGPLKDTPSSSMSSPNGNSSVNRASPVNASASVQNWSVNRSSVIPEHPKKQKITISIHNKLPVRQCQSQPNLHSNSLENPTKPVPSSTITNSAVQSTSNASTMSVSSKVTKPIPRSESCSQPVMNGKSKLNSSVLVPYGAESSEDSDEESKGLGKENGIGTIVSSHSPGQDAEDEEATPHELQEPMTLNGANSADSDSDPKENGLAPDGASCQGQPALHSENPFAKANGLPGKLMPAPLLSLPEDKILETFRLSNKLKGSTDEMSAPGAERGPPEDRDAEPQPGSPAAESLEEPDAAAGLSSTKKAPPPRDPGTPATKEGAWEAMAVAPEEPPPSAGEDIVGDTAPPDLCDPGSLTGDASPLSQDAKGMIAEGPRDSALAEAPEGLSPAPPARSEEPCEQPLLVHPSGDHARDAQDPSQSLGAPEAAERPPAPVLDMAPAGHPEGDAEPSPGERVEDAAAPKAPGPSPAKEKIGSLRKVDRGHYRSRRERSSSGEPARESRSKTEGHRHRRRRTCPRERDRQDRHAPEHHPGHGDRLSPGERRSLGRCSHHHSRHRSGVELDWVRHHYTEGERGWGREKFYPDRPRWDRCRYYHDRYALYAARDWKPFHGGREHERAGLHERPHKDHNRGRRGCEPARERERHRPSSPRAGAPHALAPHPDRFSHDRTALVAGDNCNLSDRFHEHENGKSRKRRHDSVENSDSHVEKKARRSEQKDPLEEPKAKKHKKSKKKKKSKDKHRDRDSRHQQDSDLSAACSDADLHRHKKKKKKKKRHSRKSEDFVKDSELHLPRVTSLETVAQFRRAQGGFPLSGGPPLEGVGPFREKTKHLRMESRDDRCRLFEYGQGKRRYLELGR
Summary of the method: (§1)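 Each value is an average log2 ratio of fragment to vehicle, tested by unpaired t-test. The underlying Spectronaut label-free quantities were global-median-normalised, and only proteins with ≥2 unique peptides were included. Triplicate HEK293T lysate samples (495 µg) were exposed to fragment at 200 µM or vehicle for 3 h, then to Biotin-Ahx-Ub-VS at 0.5 µM final for 1 h, before NeutrAvidin enrichment of labelled DUBs, LysC and trypsin digestion, and diaPASEF LC-MS/MS.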

USP46 = USP46 (UniProt P62068)
Chain of USP46 (P62068 whole entry): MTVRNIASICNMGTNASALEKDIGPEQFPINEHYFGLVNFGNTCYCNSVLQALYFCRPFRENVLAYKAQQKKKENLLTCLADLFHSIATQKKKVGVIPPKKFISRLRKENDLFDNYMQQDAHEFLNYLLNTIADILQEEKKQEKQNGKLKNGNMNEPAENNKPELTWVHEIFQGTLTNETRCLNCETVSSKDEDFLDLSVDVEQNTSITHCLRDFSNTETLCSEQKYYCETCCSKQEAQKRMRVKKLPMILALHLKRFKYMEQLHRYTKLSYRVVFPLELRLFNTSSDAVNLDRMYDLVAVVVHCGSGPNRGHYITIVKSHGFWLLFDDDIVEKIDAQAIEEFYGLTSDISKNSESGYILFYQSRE
Summary of the method: as §1

USP47 = biological target: T2, USP47 (UniProt Q96K76)
T2 sequence (whole entry): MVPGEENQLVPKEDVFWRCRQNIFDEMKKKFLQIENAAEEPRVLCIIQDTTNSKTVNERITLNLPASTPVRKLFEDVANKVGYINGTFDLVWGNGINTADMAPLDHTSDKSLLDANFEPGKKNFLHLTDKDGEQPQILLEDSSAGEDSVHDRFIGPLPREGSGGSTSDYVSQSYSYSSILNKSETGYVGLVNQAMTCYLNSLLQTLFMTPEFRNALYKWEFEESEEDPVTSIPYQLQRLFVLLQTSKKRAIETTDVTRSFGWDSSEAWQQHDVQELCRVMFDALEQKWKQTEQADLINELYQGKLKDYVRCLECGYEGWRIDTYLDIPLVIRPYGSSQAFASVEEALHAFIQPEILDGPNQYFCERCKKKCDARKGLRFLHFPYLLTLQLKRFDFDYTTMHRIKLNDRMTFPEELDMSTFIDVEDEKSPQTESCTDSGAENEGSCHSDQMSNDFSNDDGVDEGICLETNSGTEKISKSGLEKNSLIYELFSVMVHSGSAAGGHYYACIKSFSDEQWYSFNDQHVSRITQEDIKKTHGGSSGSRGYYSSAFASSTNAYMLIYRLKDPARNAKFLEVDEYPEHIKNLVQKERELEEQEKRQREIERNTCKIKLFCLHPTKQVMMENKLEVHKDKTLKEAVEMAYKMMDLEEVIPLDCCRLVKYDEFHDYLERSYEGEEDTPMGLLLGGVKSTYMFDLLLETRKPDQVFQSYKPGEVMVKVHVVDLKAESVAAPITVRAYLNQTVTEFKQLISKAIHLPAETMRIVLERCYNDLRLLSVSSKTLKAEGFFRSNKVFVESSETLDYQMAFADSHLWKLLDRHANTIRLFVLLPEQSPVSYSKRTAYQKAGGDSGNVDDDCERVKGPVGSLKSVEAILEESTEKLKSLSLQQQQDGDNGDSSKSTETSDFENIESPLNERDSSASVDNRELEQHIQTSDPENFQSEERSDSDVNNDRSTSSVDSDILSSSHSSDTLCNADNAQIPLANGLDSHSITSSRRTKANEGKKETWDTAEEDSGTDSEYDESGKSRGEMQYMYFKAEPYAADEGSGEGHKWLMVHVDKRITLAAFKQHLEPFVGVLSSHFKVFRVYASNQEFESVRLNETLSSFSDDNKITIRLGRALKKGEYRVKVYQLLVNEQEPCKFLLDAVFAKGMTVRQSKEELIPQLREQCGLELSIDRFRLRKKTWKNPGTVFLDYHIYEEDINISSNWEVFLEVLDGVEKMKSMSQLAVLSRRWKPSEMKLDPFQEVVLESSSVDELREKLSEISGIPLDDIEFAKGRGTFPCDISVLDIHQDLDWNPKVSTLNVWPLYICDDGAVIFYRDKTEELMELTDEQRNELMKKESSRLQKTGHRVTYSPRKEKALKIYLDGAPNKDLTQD
Summary of the method: as §1

USP48 = biological target: T3, USP48 (UniProt Q86UV5)
T3 sequence (whole entry): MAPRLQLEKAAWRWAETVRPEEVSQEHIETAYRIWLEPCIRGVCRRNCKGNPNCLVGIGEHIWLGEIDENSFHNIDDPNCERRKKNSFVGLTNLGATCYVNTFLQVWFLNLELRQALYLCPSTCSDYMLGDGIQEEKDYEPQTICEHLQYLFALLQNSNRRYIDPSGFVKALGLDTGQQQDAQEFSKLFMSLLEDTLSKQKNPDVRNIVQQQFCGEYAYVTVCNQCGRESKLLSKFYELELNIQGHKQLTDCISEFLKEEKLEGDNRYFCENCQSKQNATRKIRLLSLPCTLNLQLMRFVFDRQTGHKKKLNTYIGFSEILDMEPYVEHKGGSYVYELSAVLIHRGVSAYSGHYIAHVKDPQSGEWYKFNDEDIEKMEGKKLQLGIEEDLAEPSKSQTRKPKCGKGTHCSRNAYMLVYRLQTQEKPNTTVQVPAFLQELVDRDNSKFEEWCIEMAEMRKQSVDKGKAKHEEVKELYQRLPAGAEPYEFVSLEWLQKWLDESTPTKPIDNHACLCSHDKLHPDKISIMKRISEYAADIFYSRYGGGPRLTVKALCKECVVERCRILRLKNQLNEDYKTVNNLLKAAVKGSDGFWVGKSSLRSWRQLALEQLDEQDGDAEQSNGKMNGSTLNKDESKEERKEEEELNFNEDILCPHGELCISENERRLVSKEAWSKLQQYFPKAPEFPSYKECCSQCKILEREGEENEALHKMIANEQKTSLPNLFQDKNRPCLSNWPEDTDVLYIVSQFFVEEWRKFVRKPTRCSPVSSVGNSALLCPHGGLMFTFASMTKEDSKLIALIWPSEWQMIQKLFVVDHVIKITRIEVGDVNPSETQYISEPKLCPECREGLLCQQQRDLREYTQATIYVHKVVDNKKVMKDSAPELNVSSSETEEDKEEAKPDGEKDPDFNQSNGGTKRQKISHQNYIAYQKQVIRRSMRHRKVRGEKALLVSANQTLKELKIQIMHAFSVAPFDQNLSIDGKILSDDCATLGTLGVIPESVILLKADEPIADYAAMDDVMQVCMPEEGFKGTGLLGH
Summary of the method: as §1

USP5 = biological target: T4, USP5 (UniProt P45974)
T4 sequence (whole entry): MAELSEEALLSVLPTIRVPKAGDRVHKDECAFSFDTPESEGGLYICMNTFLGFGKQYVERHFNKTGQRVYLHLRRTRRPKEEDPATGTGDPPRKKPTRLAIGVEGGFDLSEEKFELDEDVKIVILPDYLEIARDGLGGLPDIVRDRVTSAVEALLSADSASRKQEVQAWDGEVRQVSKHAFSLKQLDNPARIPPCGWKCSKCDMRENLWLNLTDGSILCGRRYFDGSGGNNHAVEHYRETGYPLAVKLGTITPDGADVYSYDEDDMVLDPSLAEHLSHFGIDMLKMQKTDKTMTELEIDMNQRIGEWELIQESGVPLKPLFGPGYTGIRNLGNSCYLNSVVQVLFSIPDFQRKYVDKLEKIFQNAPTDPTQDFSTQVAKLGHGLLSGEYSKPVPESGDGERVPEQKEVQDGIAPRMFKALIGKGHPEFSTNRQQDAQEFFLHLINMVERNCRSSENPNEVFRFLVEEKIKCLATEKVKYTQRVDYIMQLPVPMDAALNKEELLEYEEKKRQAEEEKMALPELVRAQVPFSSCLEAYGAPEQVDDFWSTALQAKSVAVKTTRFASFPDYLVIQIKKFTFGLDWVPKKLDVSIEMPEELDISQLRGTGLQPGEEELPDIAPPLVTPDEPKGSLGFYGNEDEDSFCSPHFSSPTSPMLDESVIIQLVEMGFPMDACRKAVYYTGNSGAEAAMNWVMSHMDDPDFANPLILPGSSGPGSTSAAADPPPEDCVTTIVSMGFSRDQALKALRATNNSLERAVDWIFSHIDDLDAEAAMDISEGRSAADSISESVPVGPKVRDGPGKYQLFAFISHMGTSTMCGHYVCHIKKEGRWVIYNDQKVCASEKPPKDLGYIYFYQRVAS
Summary of the method: as §1

USP54 = USP54 (UniProt Q70EL1)
Chain of USP54 (Q70EL1 whole entry): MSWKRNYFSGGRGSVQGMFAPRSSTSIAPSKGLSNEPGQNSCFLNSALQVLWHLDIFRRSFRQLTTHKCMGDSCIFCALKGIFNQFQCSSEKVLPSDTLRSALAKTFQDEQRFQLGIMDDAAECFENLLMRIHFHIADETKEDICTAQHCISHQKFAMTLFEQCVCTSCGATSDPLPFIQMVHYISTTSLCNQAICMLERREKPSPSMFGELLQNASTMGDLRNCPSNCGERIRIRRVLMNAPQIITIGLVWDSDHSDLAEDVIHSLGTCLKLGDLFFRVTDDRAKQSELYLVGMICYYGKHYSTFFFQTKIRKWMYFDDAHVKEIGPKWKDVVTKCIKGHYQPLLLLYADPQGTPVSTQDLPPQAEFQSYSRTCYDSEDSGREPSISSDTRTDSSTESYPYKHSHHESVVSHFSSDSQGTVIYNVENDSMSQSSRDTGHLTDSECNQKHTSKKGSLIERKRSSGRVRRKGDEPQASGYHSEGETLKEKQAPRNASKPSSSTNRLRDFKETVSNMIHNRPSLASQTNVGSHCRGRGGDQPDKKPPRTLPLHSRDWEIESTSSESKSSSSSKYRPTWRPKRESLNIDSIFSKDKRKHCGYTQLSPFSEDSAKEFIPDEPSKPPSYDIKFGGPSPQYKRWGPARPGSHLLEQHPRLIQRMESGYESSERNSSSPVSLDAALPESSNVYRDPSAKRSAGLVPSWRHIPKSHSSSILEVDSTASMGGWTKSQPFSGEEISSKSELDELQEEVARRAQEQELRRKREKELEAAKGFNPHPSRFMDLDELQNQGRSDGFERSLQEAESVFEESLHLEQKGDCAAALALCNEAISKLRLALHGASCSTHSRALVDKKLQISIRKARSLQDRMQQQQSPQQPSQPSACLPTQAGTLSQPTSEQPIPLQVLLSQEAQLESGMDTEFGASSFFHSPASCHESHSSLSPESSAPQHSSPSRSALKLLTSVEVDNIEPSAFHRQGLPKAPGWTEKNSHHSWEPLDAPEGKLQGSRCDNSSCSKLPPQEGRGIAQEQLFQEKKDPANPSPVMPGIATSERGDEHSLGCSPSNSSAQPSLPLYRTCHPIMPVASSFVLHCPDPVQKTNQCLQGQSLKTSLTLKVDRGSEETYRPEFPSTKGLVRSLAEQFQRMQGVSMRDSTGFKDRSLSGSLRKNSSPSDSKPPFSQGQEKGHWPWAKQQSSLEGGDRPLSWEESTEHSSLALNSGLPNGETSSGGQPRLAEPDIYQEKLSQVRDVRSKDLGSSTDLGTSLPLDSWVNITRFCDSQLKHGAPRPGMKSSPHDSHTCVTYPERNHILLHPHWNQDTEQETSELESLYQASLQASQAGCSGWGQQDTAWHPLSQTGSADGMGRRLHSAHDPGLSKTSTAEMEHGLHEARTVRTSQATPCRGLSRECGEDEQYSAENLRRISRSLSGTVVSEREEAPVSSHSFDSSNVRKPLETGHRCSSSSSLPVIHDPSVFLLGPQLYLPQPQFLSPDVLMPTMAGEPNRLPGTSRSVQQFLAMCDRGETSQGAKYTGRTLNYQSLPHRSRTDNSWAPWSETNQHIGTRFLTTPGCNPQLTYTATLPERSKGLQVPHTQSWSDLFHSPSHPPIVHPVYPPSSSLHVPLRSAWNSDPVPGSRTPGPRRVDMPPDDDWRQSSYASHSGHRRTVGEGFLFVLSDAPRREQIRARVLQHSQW
Summary of the method: as §1

USP7 = USP7 (UniProt Q93009)
Chain of USP7 (Q93009 whole entry, looked up): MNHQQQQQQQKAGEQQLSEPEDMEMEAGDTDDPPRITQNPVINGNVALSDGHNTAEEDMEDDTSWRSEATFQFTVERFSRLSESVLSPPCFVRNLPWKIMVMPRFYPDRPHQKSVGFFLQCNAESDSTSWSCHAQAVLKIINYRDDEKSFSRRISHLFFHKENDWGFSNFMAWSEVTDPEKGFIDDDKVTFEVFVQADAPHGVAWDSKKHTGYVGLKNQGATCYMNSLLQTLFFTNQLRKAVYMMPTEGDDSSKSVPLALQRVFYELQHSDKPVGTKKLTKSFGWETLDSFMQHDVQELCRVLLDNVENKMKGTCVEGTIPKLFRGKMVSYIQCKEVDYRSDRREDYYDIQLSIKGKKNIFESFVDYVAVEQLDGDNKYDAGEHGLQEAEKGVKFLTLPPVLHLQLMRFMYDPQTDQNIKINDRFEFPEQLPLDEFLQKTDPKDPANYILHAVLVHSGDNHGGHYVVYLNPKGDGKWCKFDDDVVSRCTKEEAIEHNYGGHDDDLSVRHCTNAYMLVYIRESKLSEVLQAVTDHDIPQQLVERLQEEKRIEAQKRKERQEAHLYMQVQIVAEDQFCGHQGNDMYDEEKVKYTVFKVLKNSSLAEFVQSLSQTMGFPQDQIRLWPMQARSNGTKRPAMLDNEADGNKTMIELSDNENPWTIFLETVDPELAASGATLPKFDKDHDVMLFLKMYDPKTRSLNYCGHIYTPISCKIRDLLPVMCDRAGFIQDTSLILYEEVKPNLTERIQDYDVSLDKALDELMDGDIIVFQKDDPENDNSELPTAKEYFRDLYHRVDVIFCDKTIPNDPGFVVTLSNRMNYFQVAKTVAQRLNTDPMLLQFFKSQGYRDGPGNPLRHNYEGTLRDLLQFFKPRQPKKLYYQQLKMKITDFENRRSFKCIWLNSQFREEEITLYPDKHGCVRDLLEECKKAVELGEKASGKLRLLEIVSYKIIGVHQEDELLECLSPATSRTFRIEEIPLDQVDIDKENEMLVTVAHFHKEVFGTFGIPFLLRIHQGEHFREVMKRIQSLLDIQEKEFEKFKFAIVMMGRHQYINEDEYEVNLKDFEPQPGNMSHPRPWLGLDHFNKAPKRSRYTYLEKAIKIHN
Summary of the method: as §1

USP8 = biological target: T5, USP8 (UniProt P40818)
T5 sequence (whole entry): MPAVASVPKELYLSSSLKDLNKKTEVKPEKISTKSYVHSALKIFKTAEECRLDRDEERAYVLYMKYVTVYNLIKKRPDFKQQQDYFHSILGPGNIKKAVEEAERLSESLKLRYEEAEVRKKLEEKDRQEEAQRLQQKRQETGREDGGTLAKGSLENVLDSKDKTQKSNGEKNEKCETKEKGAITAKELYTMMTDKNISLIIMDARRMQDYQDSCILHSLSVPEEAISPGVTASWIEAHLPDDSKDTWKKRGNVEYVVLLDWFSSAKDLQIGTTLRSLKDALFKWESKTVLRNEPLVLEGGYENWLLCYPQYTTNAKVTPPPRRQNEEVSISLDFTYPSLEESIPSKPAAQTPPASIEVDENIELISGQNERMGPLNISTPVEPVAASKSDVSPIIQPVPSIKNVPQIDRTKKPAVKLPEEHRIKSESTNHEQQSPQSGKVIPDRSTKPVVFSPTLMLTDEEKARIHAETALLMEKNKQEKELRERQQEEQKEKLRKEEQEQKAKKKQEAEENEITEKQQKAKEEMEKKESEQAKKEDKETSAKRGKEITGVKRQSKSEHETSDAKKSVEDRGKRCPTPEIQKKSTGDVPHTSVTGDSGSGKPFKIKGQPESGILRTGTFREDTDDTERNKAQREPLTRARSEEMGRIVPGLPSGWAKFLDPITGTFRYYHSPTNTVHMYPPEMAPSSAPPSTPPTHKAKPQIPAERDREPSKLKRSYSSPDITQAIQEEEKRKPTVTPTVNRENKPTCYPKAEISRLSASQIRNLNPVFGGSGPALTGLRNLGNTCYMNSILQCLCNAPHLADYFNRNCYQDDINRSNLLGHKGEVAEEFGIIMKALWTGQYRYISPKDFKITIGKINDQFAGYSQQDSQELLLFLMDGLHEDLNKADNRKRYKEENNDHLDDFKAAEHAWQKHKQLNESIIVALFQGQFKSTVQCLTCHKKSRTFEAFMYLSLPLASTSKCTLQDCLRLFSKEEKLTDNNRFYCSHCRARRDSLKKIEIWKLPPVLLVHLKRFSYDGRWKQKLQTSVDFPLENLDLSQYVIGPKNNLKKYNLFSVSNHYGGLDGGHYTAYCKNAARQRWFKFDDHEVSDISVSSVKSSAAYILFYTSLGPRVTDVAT
Summary of the method: as §1

USP9X = USP9X (UniProt Q93008)
Summary of the method: as §1

UniProt O00487 = biological target: UniProt O00487
Chain of UniProt O00487 (O00487 whole entry): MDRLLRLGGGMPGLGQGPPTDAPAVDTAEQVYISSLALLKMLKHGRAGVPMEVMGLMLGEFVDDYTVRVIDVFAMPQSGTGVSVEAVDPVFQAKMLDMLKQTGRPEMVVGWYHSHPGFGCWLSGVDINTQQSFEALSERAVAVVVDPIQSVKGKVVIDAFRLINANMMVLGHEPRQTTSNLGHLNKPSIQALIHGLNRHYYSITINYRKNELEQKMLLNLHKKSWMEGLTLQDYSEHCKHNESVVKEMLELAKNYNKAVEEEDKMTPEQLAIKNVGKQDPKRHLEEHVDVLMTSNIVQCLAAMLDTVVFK
Summary of the method: as §1

Measured: log2 ratio of Biotin-Ahx-Ub-VS probe labelling

CCCn1nccc1NC(=O)CCl
inactive: USP42 0.302 | USP46 -0.137 | USP47 -0.323 | USP48 -0.124 | USP5 -0.757 | USP54 0.705 | USP7 -0.254 | USP8 -0.318 | USP9X -0.239 | UniProt O00487 -0.102

CCc1c[nH]c(CNC(=O)CCl)n1.Cl
inactive: USP42 0.203 | USP46 -0.136 | USP47 -0.108 | USP48 -0.267 | USP5 -0.335 | USP54 0.304 | USP7 -0.288 | USP8 -0.335 | USP9X -0.236 | UniProt O00487 -0.193

CC(NC(=O)CCl)c1cnn(C2CC2)c1 (stereo not given)
inactive: USP42 0.309 | USP46 -0.113 | USP47 -0.514 | USP48 0.0173 | USP5 -0.392 | USP54 0.76 | USP7 -0.323 | USP8 -0.373 | USP9X -0.227 | UniProt O00487 -0.0263
